# Results as given in PubChem BioAssay AID463173 (ICCB-Longwood Screening Facility, Harvard Medical School, 2010).
# Screen size: about 52,000 compounds; about 4,300 (8.3%) were called active. This is one part of a sample in which actives are shown more often than they occur. Unmarked numbers belong to inactive results. Cut-off read from the data, not from the text of the source: active = survival mostly below about 52% (no sharp cut-off); inactive = mostly above about 56%.
# Test system: DeltatarO mutant
# Assay: growth inhibition of S. aureus wild type versus tarO mutant, primary screen, teichoic acid synthesis inhibitors, RN4220, OD600 (AID 463173)
# Conditions: OD600, 18 h, stronger effect = lower value, screened at 18.75 µg/mL (by protocol)
row,SMILES,survival
1,Cc1cccc(NC(=O)CSc2nc(-c3ccco3)cc(C(F)(F)F)n2)c1C,69%
2,O=C(NCc1ccccc1Cl)c1ccc(Cn2c(=O)c3cccn3c3cccnc32)cc1,103%
3,Cc1ccc(Cl)cc1NC(=O)CN1C(=O)C(C)(C)c2cc(S(=O)(=O)N3CCCCC3)ccc21,6% (active)
4,CCCCN(C)CCCNC(=O)c1cc(-c2ccc(Br)s2)nc2ccccc12,33%
5,Cc1ccc(Cn2c(CNC(=O)Cc3cccc([N+](=O)[O-])c3)nc3cccnc32)cc1,70%
6,Cc1ccc(CNC(=O)CCC(=O)N2CCSc3ccccc32)cc1,113%
7,COc1ccc(-c2cc(C(=O)Nc3ccc(C#N)cc3)no2)cc1,46%
8,COc1cccc(CNc2nc3ccccc3c3nc(-c4cccc(C)c4)nn23)c1,31% (active)
9,CC(C)NC(=O)c1ccc2c(c1)nc1n2CCCCC1,91%
10,COCCNc1c(-c2ccc(N)cc2)nc2ccc(C)cn12,65%
11,CCOC(=O)c1ccc(NC(=O)CSc2nc3ccccc3c(=O)n2CCC(=O)NC2CCCCC2)cc1,91%
12,N#Cc1ccc(NC(=O)c2cc(-c3cccc(Cl)c3)on2)cc1,71%
13,COc1ccc(NC(=O)c2c(C)oc3ccc(O)c(CN4CCN(Cc5ccccc5)CC4)c23)cc1,56%
14,CC1=C(C(=O)Nc2ccccc2Br)C2(CCC(C)CC2)OC1=O (stereo not given),83%
15,CCOc1ccc2c(c1)sc1nc(=O)n(-c3ccc(Cl)c(Cl)c3)c(=O)n12,88%
16,Cc1ccccc1CS(=O)(=O)Cc1ccc(C(=O)NCCc2ccc(Cl)cc2)o1,76%
17,COc1cc(C2c3c(-c4ccccc4O)n[nH]c3C(=O)N2Cc2ccncc2)cc(OC)c1OC (stereo not given),82%
18,O=C(CSc1n[nH]c(-c2ccccc2)n1)N1CCN(c2ccc(F)cc2)CC1,65%
19,COc1cc(C2c3c(-c4c(C)cc(C)cc4O)n[nH]c3C(=O)N2CCCOC(C)C)cc(OC)c1OC (stereo not given),86%
20,CC(C)Oc1ccc(CNC(=O)CCCn2c(=O)c3cccn3c3ccccc32)cc1,45% (active)
21,CC1CCN(c2ccc(NC(=O)c3cccc(Cl)c3)cc2C(=O)O)CC1,87%
22,Cc1cc(C)cc(NC(=O)Cn2c(C)cc(C)c(C#N)c2=O)c1,89%
23,COc1ccc(N2C(=O)C(C)C(Cc3ccc(C)cc3)C2=O)cc1 (stereo not given),103%
24,CCc1ccc(S(=O)(=O)NCc2cccn2Cc2cccc(C)c2)cc1,79%

row,SMILES,survival
1,COC(=O)c1c(SC)nc2ccccc2c1OCc1cc(C)ccc1C,144%
2,Cc1nnc(SCc2ccc(Cl)cc2Cl)o1,80%
3,Cn1c(=O)c(=O)n(C)c2cc(N3CCCC3)c(NC(=O)c3ccccc3Cl)cc21,90%
4,Cc1ccc(-c2nnn3c2nc(NCCc2ccccc2)c2ccccc23)cc1,112%
5,CCOc1ccc(CNC(=O)c2sc3nc(C)cc(C)c3c2-n2cccc2)cc1,75%
6,CCN(CC)C(=O)c1cc2c(n(-c3ccc(OC)cc3)c1=O)CC(C)(C)CC2=O,70%
7,CCOC(=O)COc1ccccc1C1C(C(=O)OC)=C(C)NC2=C1C(=O)c1ccccc12 (stereo not given),39% (active)
8,COc1ccc(OC)c(C2NC(=O)NC(C)=C2C(=O)Nc2cc(C)cc(C)c2)c1 (stereo not given),47%
9,CCOc1ccc(NC(=O)c2ccc3c(=O)n4c(nc3c2)CCCCC4)cc1,139%
10,Cc1ccc(OCC(=O)Nc2ccc3nc(SCC(=O)Nc4ccc(C)cc4C)sc3c2)cc1,73%
11,CC(C)OCCCN1C(=O)c2[nH]nc(-c3ccccc3O)c2C1c1ccc(OCc2ccccc2)cc1 (stereo not given),28% (active)
12,CCOc1ccccc1CNC(=O)C1CCN(S(=O)(=O)c2ccc3[nH]c(=O)ccc3c2)CC1,25% (active)
13,COc1ccc(-n2c(SCC(=O)N3CCc4ccccc43)nc3c([nH]c4ccccc43)c2=O)cc1,92%
14,COc1ccc(NC(=O)Cn2nc(C)c3nn(-c4ccc(Cl)cc4)c(C)c3c2=O)cc1,85%
15,COc1ccccc1N1CCN(c2nc3ccc(C)cc3n3nnnc23)CC1,128%
16,COc1ccc(Cl)cc1NC(=O)c1nc(S(C)(=O)=O)ncc1N(Cc1ccc(C)cc1)Cc1ccco1,103%
17,COc1ccc(Cl)cc1NC(=O)CCS(=O)(=O)c1cccc2nonc12,146%
18,O=C(NCCSc1c[nH]c2ccccc12)c1ccc(Cl)cc1,47% (active)
19,Cc1ccc(NC(=O)Cn2c(=O)nc(-c3ccccc3F)c3cc(Cl)ccc32)c(Br)c1,79%
20,COc1cccc(OCC(=O)NC2CC(=O)N(c3cccc(OC)c3)C2)c1 (stereo not given),106%
21,Cc1cccc(-c2nc(SCC(=O)Nc3ccc4c(c3)OCO4)c(-c3ccccc3)[nH]2)c1,40% (active)
22,CCN(CC)Cc1ccc(C(=O)O)o1,97%
23,Cc1ccc(Cn2c3ccccc3c3cnn(CC(=O)N4CCCCCC4)c(=O)c32)cc1,19% (active)
24,Cc1cccc(CC(=O)NCCc2sc3nc(-c4ccc(F)cc4)nn3c2C)c1,91%

row,SMILES,survival
1,Clc1cccc(-n2ncc3c(N4CCN(Cc5ccccc5)CC4)ncnc32)c1,25% (active)
2,COc1cccc(CNC(=O)c2cc3c(=O)n(Cc4cccnc4)ccc3nc2C)c1,144%
3,COc1ccc(CC(=O)Nc2sc3c(c2C(=O)Nc2c(C)cccc2C)CCCCC3)cc1,47% (active)
4,Cc1ccc(N(CC(=O)N2CCN(c3cccc(Cl)c3)CC2)S(=O)(=O)c2c(C)noc2C)cc1,73%
5,CCCC(O)=NS(=O)(=O)c1ccc(N=NN(C)C)cc1,94%
6,Cc1cccc(C(=O)N2CCCCC2CCN2CCCCC2)c1 (stereo not given),80%
7,CC(C)c1noc(-c2ccccc2OCC(=O)Nc2ccc([N+](=O)[O-])cc2)n1,61%
8,Cc1ccc(N)cc1N(C)C,78%
9,CC(C)NC(=O)c1ccc(CSc2nc3ccncc3n2Cc2cccc(F)c2)cc1,77%
10,COc1cc(NC(=O)Cn2ccn(Cc3ccccc3OC)c(=O)c2=O)cc(OC)c1,52%
11,COc1cccc(C(=O)Nc2nc(-c3ccc(Br)cc3)ns2)c1,65%
12,CCOc1ccc(-n2c(SCC(=O)Nc3ccccc3OC)nc3c(oc4ccccc43)c2=O)cc1,69%
13,CCOC(=O)CNc1c(-c2ccc(OC)cc2)nc2ccc(Cl)cn12,58%
14,N#Cc1ccc(-c2cccs2)nc1SCc1ccc(Br)cc1,74%
15,Cc1ccc(NC(=O)c2cccc3c(=O)c4c([nH]c23)CCCC4)c(C)c1,69%
16,CCCCNC(=O)CSc1nc2nc(C)c(Cc3c(F)cccc3Cl)c(C)n2n1,31% (active)
17,COC(=O)CCNC(=O)NC(CCC(C)C)c1c(-n2cccc2)sc2c1CCN(C)C2 (stereo not given),75%
18,CCOc1ccc(CNCc2c(C(=O)O)n(Cc3ccc(OC)cc3)c3ccccc23)cc1,82%
19,NC(=O)c1ccccc1NC(=O)CN1c2ccccc2S(=O)(=O)c2ccccc21,92%
20,Cc1ccc(NC(=O)Cn2cc3c(n2)CCCCC3)cc1,77%
21,Cc1nc2c(C(=O)NCCc3ccccc3)cnn2c(C)c1Cc1c(F)cccc1Cl,79%
22,CCOc1ccccc1NC(=O)c1ccc2c(Cl)c3c(nc2c1)CCC3,82%
23,O=C(Cc1cccs1)NC1CC(=O)N(c2ccc(Cl)cc2)C1 (stereo not given),67%
24,O=C(CN1CCC(NC(=O)NC2CCCCC2)CC1)Nc1cccc(I)c1,100%

row,SMILES,survival
1,Cc1c(CCC(=O)NCCc2ccccc2F)c(=O)oc2cc(O)ccc12,61%
2,CCc1cccc(C)c1NC(=O)CN(C)S(=O)(=O)c1cccc2nsnc12,89%
3,COc1cccc(-c2nc3c(c(SCC(=O)Nc4cc(C)ccc4C)n2)Cc2c(CO)cnc(C)c2O3)c1,77%
4,O=C(NC12CC3CC(CC(C3)C1)C2)c1cncc(O)c1,90%
5,CCOc1ccc(NC(=O)CSc2nc3nc(C)c(Cc4ccccc4)c(C)n3n2)cc1,89%
6,Cc1ccc(N(Cc2cccs2)C(=O)C(C)Oc2ccc(Cl)c(C)c2)cc1 (stereo not given),58%
7,CCCOc1ccc(C2C(=O)N(C3CCCCCC3)CC(=O)N2CCC)cc1OC (stereo not given),-4% (active)
8,COCCCNC(=O)c1c(NC(=O)c2nc(S(C)(=O)=O)ncc2Cl)sc2c1CCCC2,53%
9,COC(=O)c1c(NC(=O)CCCOc2ccc(C(C)(C)C)cc2)sc2c1C(C(=O)OC)CC2 (stereo not given),3% (active)
10,CCOc1ccccc1C(=O)N(C)c1ccccc1,92%
11,CCOc1ccccc1CNC(=O)C1CCN(c2nc3ccccc3nc2C(F)(F)F)CC1,69%
12,O=C(Nc1cccc(C(F)(F)F)c1)Nc1cccs1,-3% (active)
13,CCOC(=O)c1c(NC(=O)COc2ccc(C)cc2C(C)(C)C)sc2c1CCC(C)C2 (stereo not given),55%
14,Cc1ccc2onc(CNC(=O)NCc3ccc(Cl)cc3)c2c1,77%
15,Cc1ccc(C)c(CNC(=O)CN2C(=O)CSc3ccc(S(=O)(=O)N(C)C)cc32)c1,87%
16,CC(=O)c1ccc(NC(=O)c2nc(-c3ccccc3)n(-c3ccccc3)n2)cc1,87%
17,COc1ccccc1Nc1nn2c(=O)c3ccc(C(=O)N4CCCCC4)cc3nc2s1,71%
18,CC(=O)N1CCc2cc(Br)cc(S(=O)(=O)CCC(=O)NCCc3ccc(Cl)cc3)c21,44% (active)
19,COc1ccccc1OCC(=O)N1CCC(c2nc3ccccc3o2)CC1,0% (active)
20,CN(C(=O)CSc1nc2ccccc2n1Cc1cccc(C(F)(F)F)c1)c1ccccc1,66%
21,O=C(Nc1cccnc1)c1ccccc1Oc1ccccc1,65% (active)
22,CCOC(=O)C1CCCN(C(=O)c2cc3c(Cl)nc4ccccc4c3s2)C1 (stereo not given),26% (active)
23,CCCN1CCN(CCCNC(=O)c2cc3c(s2)-c2c(C)cccc2OC3)CC1,127%
